{"source": "PubChem BioAssay AID588719", "about": "(Southern Research Specialized Biocontainment Screening …, 2011)", "note": "Hit rate of the full screen: of about 1,500 compounds, about 920 (61%) were called active. How the calls were made is not given here. The set was probably picked from earlier hits. The list shows a part of the results. Entries that show only a call come without a potency. Potency and affinity values are given separately."}
{"test": "Vero 76 cell cytotoxicity, dose response, cytotoxicity control for VEEV inhibitor project (AID 588719)", "conditions": "Vero 76 cells viability, cytotoxicity counter-screen; series mostly up to 25 µM"}
{"smiles": "CN1CCC(N(C)S(=O)(=O)c2ccc(NC(=O)COc3ccc(Cl)cc3)cc2)CC1", "outcome": "inactive"}
{"smiles": "CCN1CCN(c2sc(S(C)(=O)=O)nc2S(=O)(=O)c2ccc(C)cc2)CC1", "outcome": "inactive"}
{"smiles": "O=C1[C@H]2[C@@H](c3ccccc3)N[C@]3(CCCN(Cc4ccc(Br)cc4)C3=O)[C@H]2C(=O)N1Cc1ccccc1", "outcome": "inactive"}
{"smiles": "CCOC(=O)NC(C(Cl)(Cl)Cl)S(=O)(=O)c1ccccc1", "note": "(stereo not given)", "outcome": "inactive"}
{"smiles": "Nc1ccc2nc(-c3cccc(-c4nc5ccc(N)cc5[nH]4)c3)[nH]c2c1", "outcome": "inactive"}
{"smiles": "O=C(COC(=O)Cc1ccc(S(=O)(=O)N2CCOCC2)s1)Nc1ccccc1Cl", "outcome": "inactive"}
{"smiles": "O=C(COC(=O)c1ccc(Br)o1)Nc1cccc(S(=O)(=O)N2CCOCC2)c1", "outcome": "inactive"}
{"smiles": "CC1(C)CC2(OC2c2ccccc2[N+](=O)[O-])C(=O)c2ccccc21", "note": "(stereo not given)", "outcome": "inactive"}
{"smiles": "[O-][n+]1c(/C=C/c2ccccc2)ccc2ccccc21", "outcome": "inactive"}
{"smiles": "CCOC(=O)C(=Cc1ccc(-c2ccsc2C(=O)OC)o1)C(=O)OCC", "outcome": "inactive"}
{"smiles": "CCOC(=O)C(=Cc1ccc(-n2ccnc2)cc1)C(=O)OCC", "outcome": "inactive"}
{"smiles": "O=C(O)C1CCN(C(=O)c2cc(F)cc3c2OCOC3)CC1", "outcome": "inactive"}
{"smiles": "O=C(O)C1CC=CCC1C(=O)Nc1ccc(S(=O)(=O)N2CCCc3ccccc32)cc1", "note": "(stereo not given)", "outcome": "inactive"}
{"smiles": "Cc1ccc2c(c1)CCCN2S(=O)(=O)c1cccc(C(=O)Nc2ccccc2C(=O)O)c1", "outcome": "inactive"}
{"smiles": "Cc1cc2c(c(/C=C/C(=O)c3ccccc3)c1)OC1(C=C2)Oc2ccccc2C(=O)N1C", "note": "(stereo not given)", "outcome": "inactive"}
{"smiles": "CN(C)CCNC(=O)c1onc(CSc2ccc(F)c(F)c2)c1C(=O)NCCN(C)C", "outcome": "inactive"}
{"smiles": "O=C(Oc1ccc2ccccc2c1Cl)N1CCCC1", "outcome": "inactive"}
{"smiles": "C=CCn1c(SCC(=O)NC23CC4CC(CC(C4)C2)C3)nc(O)cc1=O", "outcome": "inactive"}
{"smiles": "O=C(NCc1cccnc1)c1ccc(NS(=O)(=O)c2cccc([N+](=O)[O-])c2)cc1", "outcome": "inactive"}
{"smiles": "Fc1ccccc1CSc1ncnc2c1ncn2C1CCCO1", "note": "(stereo not given)", "outcome": "inactive"}
{"smiles": "N#C/C(=C\\c1c(Oc2ccccc2Cl)nc2ccccn2c1=O)C(=O)NC1CCS(=O)(=O)C1", "note": "(stereo not given)", "outcome": "inactive"}
{"smiles": "COc1cccc2c1C(=O)c1c(O)c3c(c(O)c1C2=O)C[C@@](O)(C(=O)CO)C[C@@H]3OC1CC(N)C(O)C(C)O1", "note": "(stereo not given in full)", "outcome": "inactive"}
{"smiles": "Cc1cccc(CS(=O)(=O)c2ncc(Cl)c(C(=O)Nc3ccc(F)cc3)n2)c1", "outcome": "inactive"}
{"smiles": "c1ccc2c3c([nH]c2c1)C1(CCNCC1)NCC3", "outcome": "inactive"}
{"smiles": "CC[C@@H](C)[C@H](NC(=O)OC(C)(C)C)c1nnc(S(=O)(=O)Cc2cc(C)ccc2C)o1", "outcome": "inactive"}
{"smiles": "CC(=O)Nc1nnc(SCC(=O)c2ccc3c(c2)Cc2ccccc2-3)s1", "outcome": "inactive"}
{"smiles": "CCC(=O)Nc1nnc(SCC(=O)c2ccc3c(c2)Cc2ccccc2-3)s1", "outcome": "inactive"}
{"smiles": "Cc1cc(C)n(-c2nc(N(c3ccccc3)c3ccccc3)nc(-n3nc(C)cc3C)n2)n1", "outcome": "inactive"}
{"smiles": "CCOC(=O)c1c[nH]n2c(=O)cc(C)nc12", "outcome": "inactive"}
{"smiles": "O=C(CCS(=O)(=O)c1ccccc1)Nc1nnc(C(F)(F)F)s1", "outcome": "inactive"}
{"smiles": "Cc1ccc(CSCC(=O)Nc2ccccc2C(=O)O)cc1", "outcome": "inactive"}
{"smiles": "CC(C)CCn1nnnc1CN1CCN(c2ccccc2)CC1", "outcome": "inactive"}
{"smiles": "C/C=C/c1cc(CN2CCN(c3ccccc3)CC2)c(O)c(OC)c1", "outcome": "inactive"}
{"smiles": "CC(=O)OCC1CC(COC(C)=O)C(COC(C)=O)CC1COC(C)=O", "note": "(stereo not given)", "outcome": "inactive"}
{"smiles": "S=c1[nH]nc(-c2cccc(Cl)c2)n1/N=C/c1ccc(-c2ccccc2Br)o1", "outcome": "inactive"}
{"smiles": "CCN1CCC(CNCc2cn(-c3ccc(OC)cc3)nc2-c2ccccc2Cl)C1", "note": "(stereo not given)", "outcome": "inactive"}
{"smiles": "Nc1ncnc(N2CCOCC2)n1", "outcome": "inactive"}
{"smiles": "O=C(COC(=O)c1ccc(O)cc1O)Nc1ccc2ccccc2c1", "outcome": "inactive"}
{"smiles": "CCOC(=O)C1(CCC(=O)OCc2ccccc2)CCCCC1=O", "note": "(stereo not given)", "outcome": "inactive"}
{"smiles": "CCC(CC)N1CCN(Cc2nc3ccc([N+](=O)[O-])cc3c(=O)n2-c2ccccc2F)CC1", "outcome": "inactive"}
{"smiles": "OCCCNc1cc(-c2ccccc2)nc2cc(-c3ccc(F)cc3)nn12", "outcome": "inactive"}
{"smiles": "Cc1ccc(C)c(C2=NNC(=O)CC2)c1", "outcome": "inactive"}
{"smiles": "Cc1cccc(C(=O)OCC(=O)N2CCN(C(=O)c3ccco3)CC2)c1O", "outcome": "inactive"}
{"smiles": "COc1cc2nc(N3CCNCC3)nc(N)c2cc1OC", "outcome": "inactive"}
{"smiles": "OCC[n+]1c2ccccc2nc2ccc(N3CCOCC3)cc21", "outcome": "inactive"}
{"smiles": "COc1ccc(C(C)=NOC(=O)c2c(-c3ccccc3Cl)noc2C)cc1CN1CCOCC1", "outcome": "inactive"}
{"smiles": "CC(C)Oc1ccc(C(=O)CCN2CCOCC2)cc1", "outcome": "inactive"}
{"smiles": "Cc1c(C(O)CN2CCN(Cc3ccc4c(c3)OCO4)CC2)c2ccccc2n1C", "note": "(stereo not given)", "outcome": "inactive"}
{"smiles": "Brc1ccc2[nH]c3c(c2c1)CCC3", "outcome": "inactive"}
{"smiles": "Cc1onc(-c2ccccc2)c1C(=O)NCc1ccc(F)cc1", "outcome": "inactive"}
{"smiles": "Cc1ccc(C)c(CN2CCC(CNC(=O)Nc3ccc(Br)cc3F)CC2)c1", "outcome": "inactive"}
{"smiles": "O=C1c2cc([N+](=O)[O-])cc3cc([N+](=O)[O-])cc(c23)C(=O)N1c1ccccn1", "outcome": "inactive"}
{"smiles": "CC(C)Cc1ccc(CN2CCCC(NC(=O)c3cccc(-n4cnnc4)c3)C2)cc1", "note": "(stereo not given)", "outcome": "inactive"}
{"smiles": "Nc1nc(C2CC2)c(Sc2sc(N)nc2C2CC2)s1", "outcome": "inactive"}
{"smiles": "COc1ccc(C[C@H]2CN3C(=NC[C@H]3C)N2CCNC(=O)CCC2CCCCC2)cc1", "outcome": "inactive"}
{"smiles": "O[C@H]1C[C@H](c2ccc(Cl)cc2)N(CC2CCCCC2)C[C@@H]1n1cc(-c2ccc(F)cc2)nn1", "outcome": "inactive"}
{"smiles": "CCOC(=O)C1=C(NC(=S)NC(=O)c2ccccc2)c2ccccc2CC1(C)C", "outcome": "inactive"}
{"smiles": "Cc1sc(NC(=S)NC(=O)c2ccc(C(C)(C)C)cc2)c(C#N)c1C", "outcome": "inactive"}
{"smiles": "CC(C)(C)c1ccc(C(=O)NC(=S)Nc2sc3c(c2C#N)CCC3)cc1", "outcome": "inactive"}
{"smiles": "Cc1ccc(NC(=S)NNC(=S)Nc2cccc(C(F)(F)F)c2)cc1", "outcome": "inactive"}
{"smiles": "ClCCn1cnc2c(SCc3ccccc3Cl)ncnc21", "outcome": "inactive"}
{"smiles": "Cc1cccc2sc(N(CCCN(C)C)C(=O)c3ccc4ncsc4c3)nc12", "outcome": "inactive"}
{"smiles": "CC1SCC(NC(=O)c2ccc(Cl)cc2)CS1", "note": "(stereo not given)", "outcome": "inactive"}
{"smiles": "Cc1cccc2c1NC1(CCCC1)CC2C", "note": "(stereo not given)", "outcome": "inactive"}
{"smiles": "C/C(CCC12CC3CC(CC(C3)C1)C2)=N\\NC(N)=S", "outcome": "inactive"}
{"smiles": "CC(=O)NNc1cc(C)nc(N)n1", "outcome": "inactive"}
{"smiles": "Cc1ccc(Cc2c(-c3ccc(C)cc3)nc3c4ccccc4ccn23)cc1", "outcome": "inactive"}
{"smiles": "COCCn1c(SC(C)C(=O)Nc2ncc(Cl)cc2Cl)nc2ccccc21", "note": "(stereo not given)", "outcome": "inactive"}
{"smiles": "Cc1cc(SC(C)C(=O)Nc2ncc(Cl)cc2Cl)nc2ccccc12", "note": "(stereo not given)", "outcome": "inactive"}
{"smiles": "O=C(CCCCN1CCCCC1)c1ccc2c(c1)Cc1ccccc1-2", "outcome": "inactive"}
{"smiles": "CCOC(=O)c1ccc(NC(=S)N(CCN(C)C)Cc2cccs2)cc1", "outcome": "inactive"}
{"smiles": "COc1ccc(Nc2ccccc2N)cc1", "outcome": "inactive"}
{"smiles": "COc1ccc(OC)c(Nc2nc(NCCC(C)C)nc(N)c2[N+](=O)[O-])c1", "outcome": "inactive"}
{"smiles": "CCc1ccccc1Nc1nc(N)nc(COC(=O)CCC(=O)c2ccc(F)cc2)n1", "outcome": "inactive"}
{"smiles": "CCc1ccccc1Nc1nc(N)nc(COC(=O)c2cccn2C)n1", "outcome": "inactive"}
{"smiles": "CCOC(=O)c1c(S(=O)(=O)N2CCC(C)CC2)c(C)n(C)c1C", "outcome": "inactive"}
{"smiles": "Cn1c(SCC(=O)c2ccccc2)nnc1-c1ccccn1", "outcome": "inactive"}
{"smiles": "CCc1cc(C(=O)c2ccc(OC)cc2)c(NC(=O)CN2CCN(C)CC2)s1", "outcome": "inactive"}
{"smiles": "O=C(Nc1ccccc1)N1CCN(C2c3ccccc3-c3ccccc32)CC1", "outcome": "inactive"}
{"smiles": "Cc1ccc(-c2nc(CCN3C(=O)c4ccccc4C3=O)cs2)cc1", "outcome": "inactive"}
{"smiles": "CC(=O)N1CCC(C(=O)Nc2cc(S(=O)(=O)N3CCCCC3)ccc2C)CC1", "outcome": "inactive"}
{"smiles": "CCN(CC)c1ccc(S(=O)(=O)N2CCOCC2)cc1NC(=O)COC(=O)/C=C/c1ccc(C)o1", "outcome": "inactive"}
{"smiles": "COCOCCn1cc(CN2CCS(=O)(=O)N(Cc3ccc(-c4ccc(F)nc4)cc3)C(CC(C)C)C2=O)nn1", "note": "(stereo not given)", "outcome": "inactive"}
{"smiles": "CN1CCN(c2ccc(-c3cccc(NC(=O)COc4ccc(Cl)cc4Cl)c3)nn2)CC1", "outcome": "inactive"}
{"smiles": "Cc1ccc(C(C[N+](=O)[O-])Sc2ccc(N)cc2)cc1", "note": "(stereo not given)", "outcome": "inactive"}
{"smiles": "COc1ccc(CCNc2cc(C)nc3c(-c4ccccc4)cnn23)cc1OC", "outcome": "inactive"}
{"smiles": "CCOC(=O)C1CCN(C(c2ccccn2)c2c(C)[nH]c3ccccc23)CC1", "note": "(stereo not given)", "outcome": "inactive"}
{"smiles": "O=c1[nH]c(-c2ccccn2)nc2sc(-c3ccccc3)cc12", "outcome": "inactive"}
{"smiles": "C=CCn1c(SCC(=O)c2cccs2)nc2sc(C)c(C)c2c1=O", "outcome": "inactive"}
{"smiles": "Cn1c(=O)c2[nH]c(CSCc3ccccc3)nc2n(C)c1=O", "outcome": "inactive"}
{"smiles": "Cc1ccc(CNc2ccc(O)cc2)cc1", "outcome": "inactive"}
{"smiles": "CN1C/C(=C\\c2ccc(N3CCOCC3)cc2)C(=O)/C(=C/c2ccc(N3CCOCC3)cc2)C1", "outcome": "inactive"}
{"smiles": "O=C(/C=C/c1ccc2c(c1)OCO2)c1ccccn1", "outcome": "inactive"}
{"smiles": "Nc1cnn(C2OC(CO)C(O)C2O)c(=O)n1", "note": "(stereo not given)", "outcome": "inactive"}
{"smiles": "Cc1ccccc1Oc1ccc2c(c1)[C@@H]1C[C@H](N(C)C(=O)c3ccco3)[C@H]([C@H](C)O)C(=O)N1CC2", "outcome": "inactive"}
{"smiles": "CCOC(=O)c1oc2ccc(Br)cc2c1NC(=O)CN1CCN(C)CC1", "outcome": "inactive"}
{"smiles": "CCOc1ccc(-c2c(C(=O)N/N=C(\\C)c3cccs3)nnn2-c2nonc2N)cc1", "outcome": "inactive"}
{"smiles": "Cc1nn(CC(=O)Nc2nccs2)c(C)c1[N+](=O)[O-]", "outcome": "inactive"}
{"smiles": "O=C1CCCCC1Nc1ccc2ccccc2c1", "note": "(stereo not given)", "outcome": "inactive"}
{"smiles": "CC(C)(C)C1CCC(=NNc2ccc(S(N)(=O)=O)cc2[N+](=O)[O-])CC1", "note": "(stereo not given)", "outcome": "inactive"}
{"smiles": "NC(=S)N/N=C/c1ccc(-c2ccc(SC(F)F)cc2)o1", "outcome": "inactive"}
{"smiles": "CCN(CC)CCCNC(=O)c1ccc2c(Cl)c3c(nc2c1)CCCC3", "outcome": "inactive"}
{"smiles": "CCN1CCN(CCCNC(=O)c2cc3c(s2)-c2ccccc2OC3)CC1", "outcome": "inactive"}
{"smiles": "O=C1CC(/C=C/c2ccc(Cl)cc2)=Nc2ccccc2N1", "outcome": "inactive"}
{"smiles": "CN1CCN(NC(=O)c2cc(-c3cccc(Cl)c3)nc3ccccc23)CC1", "outcome": "inactive"}
